Compounds with a hit are over-represented: about 2.5% of the library has one in this group of screens.
CASP6 VEID inh = human caspase-6 inhibitors, primary screen, biochemical, VEID-R110 fluorescence, single point, set 2; actives 0.53% (n = 350,000); inhibition, % at 12.5 µM; purified caspase-6, Z-VEID-R110 cleavage fluorescence; P55212;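 active = mean inhibition across replicates at least about 35%, with every replicate also reaching that limit, limit read from the data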;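 note: 0% = median of neutral control wells and 100% = no fluorescence left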
rRNA inh HTS = reduced GFP signal of wild-type E. coli, primary screen, bacterial rRNA inhibitor project, GFP/RFP fluorescence, OD600, single point; GFP signal change (wild-type ribosome), % (concentration not given with the values); actives 1.6% (n = 350,000); AID 720706, 2013; E. coli WT GFP vs humanized-ribosome RFP mutants, 24 h; hits give low values; DMSO median 0, no signal -100;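 active = significant combined selectivity score with lowered wild-type GFP, culture density cut under 30%, mutant RFP and density less affected; inactive = any of these conditions unmet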
NSD2 HMT inh = NSD2 histone methyltransferase inhibitors, primary screen, biochemical, AlphaScreen, single concentration, set 2 | actives 0.54% (n = 310,000) | NSD2 peptide methylation, 120 min | inhibition, % at 12.5 µM; in the data active = inhibition above about 50%
MLL AF4-AF9 inh = inhibitors of AF4 peptide binding to AF9, primary screen, biochemical, AlphaScreen, biotin-AF4 peptide, FLAG-AF9, single point | Protein AF-9 (Homo sapiens), P42568 | inhibition, % at 10 µM | actives 0.47% (n = 350,000) | AID 651704, 2012;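 active = every replicate reaching a set inhibition limit, whatever the replicate mean, cut at about 25% in these data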;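 note: 0% = plate neutral control median and 100% = total signal loss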
Target sequence (P42568 whole entry, looked up): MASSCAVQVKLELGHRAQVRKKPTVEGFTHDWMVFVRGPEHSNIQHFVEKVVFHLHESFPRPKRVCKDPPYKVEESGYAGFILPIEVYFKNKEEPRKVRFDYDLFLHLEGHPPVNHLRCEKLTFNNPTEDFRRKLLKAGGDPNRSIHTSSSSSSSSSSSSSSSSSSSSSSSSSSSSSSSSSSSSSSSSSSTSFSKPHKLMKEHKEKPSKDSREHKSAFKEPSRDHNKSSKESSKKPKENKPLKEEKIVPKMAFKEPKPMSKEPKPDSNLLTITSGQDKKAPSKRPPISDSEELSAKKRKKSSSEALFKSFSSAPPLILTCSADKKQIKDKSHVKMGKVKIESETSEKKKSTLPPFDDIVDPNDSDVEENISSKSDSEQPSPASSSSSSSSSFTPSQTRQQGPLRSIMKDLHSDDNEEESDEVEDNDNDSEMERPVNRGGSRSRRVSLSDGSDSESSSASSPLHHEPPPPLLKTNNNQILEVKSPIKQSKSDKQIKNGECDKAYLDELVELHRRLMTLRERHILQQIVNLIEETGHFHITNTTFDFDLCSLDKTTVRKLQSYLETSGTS
RAD52 anneal inh = RAD52 DNA annealing inhibitors, primary screen, biochemical, FRET, single point, set 2 | inhibition, % at 18.7 µM | actives 0.46% (n = 360,000) | recombinant RAD52 DNA annealing, FRET fluorescence;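 active = every replicate showing at least 50% inhibition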
* = called active by the depositor; i = inactive; nt = no result shown; ! = not active in a repeat.

SMILES	CASP6 VEID inh	rRNA inh HTS	NSD2 HMT inh	MLL AF4-AF9 inh	RAD52 anneal inh
CCc1nc(SCC(=O)O)c(C#N)c2c1CCCC2	1.3	-6.5	0.2	-2.3	-18.8
OC(CNC1CCCCC1)COCCOc1ccc(Br)cc1 (centres undefined)	46.7*	nt	-1.0	2.0	9.7
Cc1ccc2c(c1)N(CCCC(=O)NCCCN1CCCC1=O)C(=O)CO2	-1.3	4.3	nt	49.2*	2.8
Cc1ccc(OCc2ccc(C(=O)NN)o2)cc1C	-0.5	-31.8*	-0.7	-1.5	-4.3
COC(=O)c1c2oc(c1C(=O)OC)C(=O)N[C@H](Cc1ccccc1)Cn1cc(nn1)[C@@H](Cc1ccccc1)NC(=O)N[C@@H](CO)CC2	-2.0	nt	nt	3.7	25.2
Cc1ccsc1/C=N/NC(=O)c1cccc(S(=O)(=O)Nc2ccccc2Cl)c1	1.9	nt	3.6	4.3	3.9
CCN(CC)c1ccc2nc3ccccc3[n+](CC)c2c1	nt	nt	28.9	nt	nt
Cc1ccc(NS(=O)(=O)c2ccc3c(c2)NC(=O)CCS3)c(Cl)c1	7.2	-0.6	0.0	1.1	-5.1
COc1ccc(N2C(=O)[C@@H]3[C@H](C2=O)[C@H]2c4ccccc4C=CN2[C@@H]3C(C)=O)cc1	84.3*	-4.0	14.3	-0.9	-32.7
Nc1c(/C=C2/C=CC(=O)C(O)=C2)c(=O)nc2sc(CC(=O)N3CCCCC3)nn12	83.0*	7.3	142.1*	-1.2	-175.4
COc1ccc(C(=O)c2cn[nH]c2-c2cc(C)ccc2O)cc1	-0.3	-16.1*	11.4	-0.5	-5.5
CCCNC(=O)[C@@H]1[C@@H](CO)[C@@H]2Cn3c(ccc(/C=C/c4ccccc4)c3=O)[C@H]1N2C(=O)c1ccccc1	1.8	-4.3	nt	-5.6	7.9
Fc1ccc(-n2cc(-c3ccccc3)c3c(N4CCOCC4)ncnc32)cc1	-0.6	-24.5*	0.1	4.1	-7.3
Cc1ccc(S(=O)(=O)N[C@@H]2CC[C@@H](CC(=O)NCCCN(C)C)O[C@H]2CO)cc1	-2.5	0.8	nt	-23.5	8.3
O=C(N/N=C/c1ccccn1)c1cccc(S(=O)(=O)Nc2ccccc2Cl)c1	2.2	-39.5*	-21.3	-3.0	-34.9
CC(=O)N1c2ccc(S(=O)(=O)N(C)c3cc(C)ccc3C)cc2CC1C (centres undefined)	-3.1	-29.3*	3.8	3.9	-4.7
CN(C)c1ccc2nc3ccc(=O)cc-3sc2c1	3.9	-24.2	13.4	66.5*	-81.7
O=C(NN=Cc1ccc(F)c(F)c1)c1ccc(NS(=O)(=O)c2cccs2)cc1	3.7	-20.6	-0.5	33.3*	-12.3
CC(=O)N[C@H]1CC[C@@H](CCNC(=O)C2CCC2)O[C@H]1CO	8.7	2.1	nt	-1.7	6.4
Nc1cc(N2CCOCC2)c(Cl)cc1[N+](=O)[O-]	0.9	-20.6*	3.9	-2.1	-6.1
Cc1cccc(NS(=O)(=O)c2ccc3[nH]c(=O)cc(C(=O)O)c3c2)c1	11.5	-14.5*	1.5	-2.4	-2.9
CO[C@@H]1CN(C)C(=O)c2cc(NC(=O)Nc3cccc(F)c3)ccc2OC[C@H](C)N(C(C)=O)C[C@H]1C	-2.2	-4.4	nt	4.0	1.1
Cc1nc(SCC(=O)O)c(C#N)c2c1CCCC2	39.1*	-3.3	17.5	3.2	-24.3
COCC#Cc1ccc(CC[C@H]2O[C@H]3CC[C@H](CO)O[C@H]3C[C@@H]2n2cc(C3(O)CCCC3)nn2)cc1	nt	nt	nt	-2.1	nt
O=C(COC(=O)c1ccc([N+](=O)[O-])o1)Nc1ccc2c(c1)OC(F)(F)O2	56.3*	nt	4.8	0.3	-16.3
SMILES	CASP6 VEID inh	rRNA inh HTS	NSD2 HMT inh	MLL AF4-AF9 inh	RAD52 anneal inh
C[C@@H]1CN([C@H](C)CO)C(=O)c2cc(NC(=O)Nc3ccc4c(c3)OCO4)ccc2O[C@@H](C)CCCCO[C@H]1CN(C)Cc1ccc(C(F)(F)F)cc1	-0.3	-4.6	nt	3.3	8.5
CCOCCCNC(=S)NCCCNc1nc2c(C)cc(C)cc2cc1C#N	3.6	18.0	4.5	-14.2	-5.3
Cc1ccc(N(C)S(=O)(=O)c2ccc3c(c2)CC(C)N3C(=O)C2CC2)cc1 (centres undefined)	-0.4	-9.7	-2.6	1.8	-12.2
CSCCC(NS(=O)(=O)c1ccccc1)C(=O)OCc1nc2ccsc2c(=O)[nH]1 (centres undefined)	2.4	1.8	0.8	-11.8	-6.9
C=CC1CN(S(=O)(=O)c2ccc(Br)cc2)C(=O)N1c1ccc(Br)cc1 (centres undefined)	0.2	nt	nt	-1.2	0.2
COc1cc(/C=C/C=C2/CC/C(=C/C=C/c3ccc(O)c(OC)c3)C2=O)ccc1O	52.5*	-8.5	0.5	4.5	-38.3
Cc1sc(N/N=C/c2ccco2)nc1-c1ccccc1	-1.5	-14.4	2.2	25.5*	-4.1
CCOC(=O)C1CCCN(S(=O)(=O)c2nc3nc(C)cc(C)n3n2)C1 (centres undefined)	37.0*	0.3	0.8	-1.0	-2.9
CC(=O)N(c1ccccc1)c1c(F)c(F)c(F)c(F)c1F	nt	nt	0.2	nt	nt
CC(C)(O)c1[nH]c2ccc(C(F)(F)F)cc2c1C(C)(C)O	-2.1	-11.6	nt	-7.5	-25.3
Nc1ccc(C(=O)Nc2ccc3c(O)cc(S(=O)(=O)O)cc3c2)cc1	83.6*	4.9	7.9	2.5	-43.0
O=C1OC(OC2CCCCC2)(c2ccccc2)c2ccccc21 (centres undefined)	2.1	-21.9*	-9.0	-0.3	-0.9
COc1ccc2nc(NC(=O)C34CC5CC(CC(NC(C)=O)(C5)C3)C4)sc2c1	5.2	-26.9*	-1.3	-5.7	-5.8
CC(=O)N(C)C[C@H]1OCc2ccccc2-c2c(n(C)c3ccccc23)C(=O)N([C@@H](C)CO)C[C@H]1C	-2.6	0.0	nt	-2.6	12.5
CCOc1ccc(CCNC(=O)c2ccc(CS(=O)Cc3ccc(Cl)cc3)o2)cc1OCC (centres undefined)	0.7	-31.9*	-1.6	-1.4	-13.2
COC(=O)c1cc(NC(=O)CSc2nnc(N)s2)ccc1Cl	-0.4	-21.6*	-1.8	-0.7	-5.3
C[C@@H]1CN([C@@H](C)CO)C(=O)c2c(c3ccccc3n2C)-c2ccccc2CO[C@H]1CN(C)C(=O)Nc1cccc(C(F)(F)F)c1	nt	0.4	nt	nt	nt
COc1ccc(OCC(=O)Nc2ccc(C(=O)Nc3ccccc3C(=O)O)cc2)cc1	7.4	-23.7	-1.3	-8.8	-7.1
COc1ccc(NC(=O)N(C)C[C@@H]2Oc3c(NC(=O)Nc4ccc5c(c4)OCO5)cccc3C(=O)N([C@H](C)CO)C[C@H]2C)cc1	-2.4	-0.6	nt	0.2	-4.1
Cc1ccc(CSc2nnc([C@@H]3CCCN3C(=O)OC(C)(C)C)o2)cc1	0.3	-15.6*	-2.3	5.1	-6.6
O=C(O)c1ccc(N2C(=O)CC(N3CCN(c4cccc(C(F)(F)F)c4)CC3)C2=O)cc1 (centres undefined)	90.2*	-8.7	4.1	-1.2	11.7
